Experimental data taken from PubChem BioAssay (Tox21).
Results filed as inconclusive are left out. Entries that show only a call come without a potency. Values without a mark were called inactive. Active and inactive are the calls of the source. Calls follow the shape of the dose curve; as a rule, active = well fitted curve in the direction sought with a large enough effect in the repeat runs; inconclusive = weak or mixed curves; inactive = no such curve, though single readings can be large; an effect the other way counts as inactive or inconclusive.

Assays:
[1] = molecular target: Cytochrome P450 2C19 (Homo sapiens) (UniProt P33261); test: Cytochrome P450 Family 2 Subfamily C Member 19 (CYP2C19) small molecule antagonists: luciferase reporter qHTS assay (AID 1671197); also: nearly all actives have a fitted effect of over 65% in size; as to activity change, negative = inhibition: series mostly up to about 120 µM
How it was run: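 P450-Glo CYP2C19 screening system; proluciferin substrate; DMSO compound stocks; 10 min RT preincubation; NADPH regeneration, 1 h at 37C; luciferin detection reagent, 20 min RT; luminescence as RLU.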

[2] = molecular target: Cytochrome P450 2C9 (Homo sapiens) (UniProt P11712); test: Cytochrome P450 Family 2 Subfamily C Member 9 (CYP2C9) small molecule antagonists: luciferase reporter qHTS assay (AID 1671198); also: nearly all actives have a fitted effect of over 50% in size; as to activity change, negative = inhibition: series mostly up to about 120 µM
How it was run: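 P450-Glo proluciferin substrate with CYP2C9 enzyme; 10 min RT preincubation, then NADPH regeneration 1 h at 37C; luciferin detection reagent 20 min RT, luminescence in relative luminescence units.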

[3] = molecular target: Cytochrome P450 1A2 (Homo sapiens) (UniProt P05177); test: Cytochrome P450 Family 1 Subfamily A Member 2 (CYP1A2) small molecule antagonists: luciferase reporter qHTS assay (AID 1671199); also: nearly all actives have a fitted effect of over 50% in size; as to activity change, negative = inhibition: series mostly up to about 120 µM
How it was run: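 Inhibition of CYP1A2 conversion of proluciferin to luciferin, detected by luminescence. Reaction run 1 h at room temperature with NADPH regeneration after brief compound preincubation.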

[4] = molecular target: Voltage-gated inwardly rectifying potassium channel KCNH2 (Homo sapiens) (UniProt Q12809); test: Human Ether-a-go-go-Related Gene (hERG) channel small molecule antagonists: fluorescence cell-based qHTS assay (AID 1671200); also: nearly all actives have a fitted effect of over 50% in size;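 as to activity change, negative = inhibition: hERG-expressing U2OS cells given a thallium stimulus after FluxOR II dye loading; series mostly up to about 77 µM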
How it was run: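 In this thallium-flux screen, overnight-cultured U2OS cells bearing the channel are dye-loaded in darkness for an hour, rested 10 min at room temperature, and then monitored kinetically at 480/540 nm for two minutes post-stimulus.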

[5] = molecular target: Cytochrome P450 3A4 (Homo sapiens) (UniProt P08684); test: Cytochrome P450 Family 3 Subfamily A Member 4 (CYP3A4) small molecule antagonists: luciferase reporter qHTS assay (AID 1671201); also: nearly all actives have a fitted effect of over 50% in size; as to activity change, negative = inhibition: series mostly up to about 120 µM
How it was run: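 CYP3A4 activity was followed with a P450-Glo proluciferin substrate. Test compounds in DMSO were preincubated 10 min; NADPH regeneration then ran 1 h, and light output was read 20 min after detection reagent.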
Potency is read from the fitted curve at half-maximal effect.

Cytochrome P450 3A4 (Homo sapiens), sequence (P08684 whole entry, looked up): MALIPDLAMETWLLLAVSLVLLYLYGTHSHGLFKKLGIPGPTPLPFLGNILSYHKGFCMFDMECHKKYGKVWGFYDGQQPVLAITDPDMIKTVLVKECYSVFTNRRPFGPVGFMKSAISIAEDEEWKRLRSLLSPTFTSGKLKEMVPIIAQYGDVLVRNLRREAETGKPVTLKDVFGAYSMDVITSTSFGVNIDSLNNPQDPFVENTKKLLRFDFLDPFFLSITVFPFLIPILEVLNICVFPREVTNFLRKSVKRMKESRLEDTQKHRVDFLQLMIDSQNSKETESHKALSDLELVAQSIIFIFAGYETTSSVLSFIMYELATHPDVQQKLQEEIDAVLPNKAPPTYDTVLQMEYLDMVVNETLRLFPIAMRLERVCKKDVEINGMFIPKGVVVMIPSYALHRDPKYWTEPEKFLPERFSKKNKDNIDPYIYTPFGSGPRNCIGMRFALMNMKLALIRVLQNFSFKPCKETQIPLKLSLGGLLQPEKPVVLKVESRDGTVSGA
Cytochrome P450 2C19 (Homo sapiens), sequence (P33261 whole entry, looked up): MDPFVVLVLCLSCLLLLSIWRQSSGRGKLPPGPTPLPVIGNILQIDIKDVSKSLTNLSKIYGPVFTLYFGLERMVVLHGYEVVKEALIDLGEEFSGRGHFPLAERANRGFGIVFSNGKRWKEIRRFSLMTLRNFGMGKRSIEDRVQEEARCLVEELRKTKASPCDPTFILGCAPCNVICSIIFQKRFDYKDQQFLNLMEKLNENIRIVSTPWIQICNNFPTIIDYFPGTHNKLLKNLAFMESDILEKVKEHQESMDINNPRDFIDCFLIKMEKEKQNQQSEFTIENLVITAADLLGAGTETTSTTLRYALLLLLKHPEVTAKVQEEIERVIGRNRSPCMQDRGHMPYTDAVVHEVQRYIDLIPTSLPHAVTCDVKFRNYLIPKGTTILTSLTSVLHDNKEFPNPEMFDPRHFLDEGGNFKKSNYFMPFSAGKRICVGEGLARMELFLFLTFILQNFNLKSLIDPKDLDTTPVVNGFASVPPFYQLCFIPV
Voltage-gated inwardly rectifying potassium channel KCNH2 (Homo sapiens), sequence (Q12809 whole entry, looked up): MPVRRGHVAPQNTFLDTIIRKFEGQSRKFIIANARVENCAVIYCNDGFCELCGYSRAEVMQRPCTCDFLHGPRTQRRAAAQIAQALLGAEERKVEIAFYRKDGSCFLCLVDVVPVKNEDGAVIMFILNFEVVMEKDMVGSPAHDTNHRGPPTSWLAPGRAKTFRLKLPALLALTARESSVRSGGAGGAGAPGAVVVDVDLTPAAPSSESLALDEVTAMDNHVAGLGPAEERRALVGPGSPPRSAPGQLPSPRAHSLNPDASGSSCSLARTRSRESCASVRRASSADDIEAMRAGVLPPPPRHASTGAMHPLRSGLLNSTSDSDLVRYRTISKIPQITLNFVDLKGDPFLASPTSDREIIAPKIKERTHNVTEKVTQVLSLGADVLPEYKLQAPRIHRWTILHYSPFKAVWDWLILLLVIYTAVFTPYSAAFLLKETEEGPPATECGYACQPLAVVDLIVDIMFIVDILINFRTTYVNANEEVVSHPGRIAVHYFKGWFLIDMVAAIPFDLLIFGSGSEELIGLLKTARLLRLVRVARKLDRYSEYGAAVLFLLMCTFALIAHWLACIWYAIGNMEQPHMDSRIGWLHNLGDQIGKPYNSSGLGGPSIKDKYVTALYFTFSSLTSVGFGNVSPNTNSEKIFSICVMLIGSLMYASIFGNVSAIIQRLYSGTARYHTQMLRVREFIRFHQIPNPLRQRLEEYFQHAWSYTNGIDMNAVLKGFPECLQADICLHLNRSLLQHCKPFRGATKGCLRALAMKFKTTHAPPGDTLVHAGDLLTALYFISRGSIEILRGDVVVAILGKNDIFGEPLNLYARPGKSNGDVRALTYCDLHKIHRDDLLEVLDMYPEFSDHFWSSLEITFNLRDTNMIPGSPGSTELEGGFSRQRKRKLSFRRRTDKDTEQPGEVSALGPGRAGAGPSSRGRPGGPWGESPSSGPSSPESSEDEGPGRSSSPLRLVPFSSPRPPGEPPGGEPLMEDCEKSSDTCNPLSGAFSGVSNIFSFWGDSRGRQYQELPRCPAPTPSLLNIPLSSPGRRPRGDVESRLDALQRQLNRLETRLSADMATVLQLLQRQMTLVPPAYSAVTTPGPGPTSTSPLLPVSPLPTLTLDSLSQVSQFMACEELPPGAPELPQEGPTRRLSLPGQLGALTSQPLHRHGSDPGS
Cytochrome P450 2C9 (Homo sapiens), sequence (P11712 whole entry, looked up): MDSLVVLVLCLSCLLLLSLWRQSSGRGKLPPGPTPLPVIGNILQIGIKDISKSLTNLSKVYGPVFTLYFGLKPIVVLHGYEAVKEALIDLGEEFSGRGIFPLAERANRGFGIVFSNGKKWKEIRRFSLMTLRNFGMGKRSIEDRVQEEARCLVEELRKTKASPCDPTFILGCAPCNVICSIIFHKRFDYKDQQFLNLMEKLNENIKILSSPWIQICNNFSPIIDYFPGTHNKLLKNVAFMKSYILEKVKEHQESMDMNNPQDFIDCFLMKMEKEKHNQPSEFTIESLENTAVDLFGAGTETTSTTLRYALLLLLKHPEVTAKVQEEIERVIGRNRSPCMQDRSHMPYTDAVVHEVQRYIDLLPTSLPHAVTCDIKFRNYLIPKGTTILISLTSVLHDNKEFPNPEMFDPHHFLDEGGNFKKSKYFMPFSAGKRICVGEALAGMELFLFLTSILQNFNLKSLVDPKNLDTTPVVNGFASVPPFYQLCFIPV
Cytochrome P450 1A2 (Homo sapiens), sequence (P05177 whole entry, looked up): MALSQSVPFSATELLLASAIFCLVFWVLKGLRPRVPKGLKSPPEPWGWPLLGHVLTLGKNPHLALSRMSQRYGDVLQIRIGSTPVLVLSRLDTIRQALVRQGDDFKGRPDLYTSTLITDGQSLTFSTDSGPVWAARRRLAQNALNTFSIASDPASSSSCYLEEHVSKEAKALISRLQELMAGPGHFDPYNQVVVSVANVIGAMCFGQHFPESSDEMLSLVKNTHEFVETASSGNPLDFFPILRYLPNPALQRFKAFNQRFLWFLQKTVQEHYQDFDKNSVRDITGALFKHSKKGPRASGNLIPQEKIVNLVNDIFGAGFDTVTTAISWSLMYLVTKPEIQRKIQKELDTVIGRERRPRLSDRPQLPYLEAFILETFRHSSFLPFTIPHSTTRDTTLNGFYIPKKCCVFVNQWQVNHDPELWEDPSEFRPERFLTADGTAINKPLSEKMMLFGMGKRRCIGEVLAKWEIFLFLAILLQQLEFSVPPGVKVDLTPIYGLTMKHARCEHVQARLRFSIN

SMILES: O=C(O)[C@H](O)[C@@H](O)[C@H](O[C@@H]1O[C@H](CO)[C@H](O)[C@H](O)[C@H]1O)[C@H](O)CO
- Potency [1]: inactive
- Potency [2]: inactive
- Potency [3]: inactive
- Potency [4]: inactive
- Potency [5]: inactive

SMILES: O=c1oc2cc(O)ccc2c2oc3cc(O)ccc3c12
- Potency [1]: 76.4 µM (active)
- Potency [2]: 68.1 µM (active)
- Potency [3]: 8.57 µM (active)
- Potency [4]: inactive
- Potency [5]: 19.2 µM (active)

SMILES: CCCC[P+](C)(CCCC)CCCC
- Potency [1]: inactive
- Potency [2]: inactive
- Potency [3]: inactive
- Potency [5]: inactive

SMILES: CCOc1ccc2ccccc2c1C(=O)N[C@@H]1C(=O)N2[C@@H]1SC(C)(C)[C@@H]2C(=O)O
- Potency [1]: inactive
- Potency [2]: inactive
- Potency [4]: inactive
- Potency [5]: inactive

SMILES: COCCOc1cc2cc(C(=O)NC3CCN(C(C)C)CC3)n(CC(=O)Nc3ccc(Cl)cn3)c2cn1
- Potency [4]: inactive
- Potency [5]: inactive

SMILES: CCC(C)[O-].CCC(C)[O-].CCOC(=O)/C=C(/C)[O-].[Al+3]
- Potency [4]: inactive

SMILES: O[C@@H]([C@H](O)[C@H](O)CBr)[C@H](O)CBr
- Potency [2]: inactive
- Potency [3]: 70.9 µM (active)
- Potency [4]: inactive
- Potency [5]: inactive

SMILES: Cc1c(C)c2c(c(C)c1O)CC[C@@](C)(CCC[C@H](C)CCC[C@H](C)CCCC(C)C)O2
- Potency [2]: inactive
- Potency [3]: inactive
- Potency [4]: inactive
- Potency [5]: inactive

SMILES: CC(C)(c1cc(Br)c(OCC(Br)CBr)c(Br)c1)c1cc(Br)c(OCC(Br)CBr)c(Br)c1 (stereo not drawn)
- Potency [1]: inactive
- Potency [4]: inactive
- Potency [5]: inactive

SMILES: O=c1[nH]c2ccccc2n1CCCN1CCN(C(c2ccccc2)c2ccccc2)CC1
- Potency [2]: 17.4 µM (active)
- Potency [3]: inactive
- Potency [4]: 0.379 µM (active)
- Potency [5]: inactive

SMILES: CCN1C(=O)c2ccccc2C1Nc1ccc(OCCN2CCCCC2)cc1 (stereo not drawn)
- Potency [2]: inactive
- Potency [3]: inactive
- Potency [4]: inactive

SMILES: O=C(O)CN(CCN(CC(=O)O)CC(=O)O)CC(=O)O
- activity change, negative = inhibition [4]: -1.4% [at 2.72 µM]

SMILES: COc1cccc2c1C(=O)c1c(O)c3c(c(O)c1C2=O)C[C@@](O)(C(C)=O)C[C@@H]3O[C@H]1C[C@H](N)[C@H](O)[C@H](C)O1
- Potency [4]: inactive

SMILES: CN1CCN(Cc2cc(-c3ccc4[nH]c(=O)oc4c3)co2)[C@@H](c2ccc(F)cc2)C1
- Potency [2]: inactive
- Potency [3]: inactive

SMILES: C=Cc1ccccc1C=C
- Potency [1]: inactive
- Potency [4]: inactive
- Potency [5]: inactive

SMILES: Cc1ccc(C)cc1
- Potency [2]: inactive
- Potency [4]: inactive
- Potency [5]: inactive

SMILES: O=C(Nc1ccc2c(O)c(N=Nc3ccc(N=Nc4ccc(S(=O)(=O)O)cc4)cc3)c(S(=O)(=O)O)cc2c1)c1ccccc1
- Potency [2]: 20 µM (active)
- Potency [3]: 35.6 µM (active)
- Potency [4]: inactive

SMILES: CCC(C)n1ncn(-c2ccc(N3CCN(c4ccc(OC[C@H]5CO[C@](Cn6cncn6)(c6ccc(Cl)cc6Cl)O5)cc4)CC3)cc2)c1=O (stereo partly drawn)
- Potency [2]: 13.8 µM (active)
- Potency [3]: inactive
- Potency [4]: inactive

SMILES: CCOC(=O)NNc1ccc(N(CC)CC(C)O)nn1 (stereo not drawn)
- Potency [2]: inactive
- Potency [3]: inactive
- Potency [5]: inactive

SMILES: COc1ccc(-c2coc3cc(O)ccc3c2=O)cc1
- Potency [2]: 0.252 µM (active)
- Potency [3]: 12.6 µM (active)
- Potency [4]: inactive
- Potency [5]: inactive

SMILES: OCCN1CCN(CCCN2c3ccccc3Sc3ccc(C(F)(F)F)cc32)CC1
- Potency [4]: 3.38 µM (active)

SMILES: ClCCl
- Potency [2]: inactive
- Potency [3]: inactive
- Potency [4]: inactive
- Potency [5]: inactive

SMILES: O=C1C(c2[nH]c3ccc(S(=O)(=O)O)cc3c2O)=Nc2ccc(S(=O)(=O)O)cc21
- Potency [1]: 79.6 µM (active)
- Potency [4]: inactive
- Potency [5]: inactive

SMILES: CC(C)CCCCCOC(=O)CCS
- Potency [3]: 39.9 µM (active)
- Potency [4]: inactive
- Potency [5]: inactive

SMILES: O=[N+]([O-])c1ccc(F)c(Cl)c1
- Potency [1]: 79.9 µM (active)
- Potency [4]: inactive
- Potency [5]: inactive

SMILES: OC1CCC(C2CCCCC2)CC1 (stereo not drawn)
- Potency [3]: 35.6 µM (active)
- Potency [4]: inactive
- Potency [5]: inactive

SMILES: CC(CCc1ccccc1)NCC(O)c1ccc(O)c(C(N)=O)c1 (stereo not drawn)
- Potency [2]: inactive
- Potency [3]: inactive
- Potency [4]: 19.5 µM (active)
- Potency [5]: inactive

SMILES: CCCCCCCCCCCCOCCOCCOCCOCCOCCOCCOCCOCCOCCO
- Potency [2]: 15.5 µM (active)

SMILES: NC[C@H]1O[C@H](O[C@H]2[C@H](O[C@@H]3O[C@H](CO)[C@@H](O)[C@H]3O)C(O)[C@H](N)C[C@@H]2N)[C@H](N)[C@@H](O)[C@@H]1O (stereo partly drawn)
- activity change, negative = inhibition [2]: 2.46% [at 10.5 µM]
- activity change, negative = inhibition [4]: -0.219% [at 6.97 µM]

SMILES: CC(C)(C)CC(C)(C)c1ccc(Nc2ccc(C(C)(C)CC(C)(C)C)cc2)cc1
- activity change, negative = inhibition [1]: -21.4% [at 10.5 µM]
- activity change, negative = inhibition [4]: 0.578% [at 6.97 µM]
- activity change, negative = inhibition [5]: -20% [at 10.5 µM]

SMILES: O=C1NC(=O)[C@@H]2CC=CC[C@H]12
- Potency [4]: inactive

SMILES: Cc1ccc(C(C)C)cc2c(C)ccc1-2
- Potency [4]: inactive

SMILES: Oc1c(I)cc(Cl)c2cccnc12
- Potency [4]: inactive

SMILES: CCN(CC)C(=O)c1cc(S(=O)(=O)Cc2ccccc2)c(N2CCC(c3ccccc3)CC2)cc1N(CC)CCN(C)C
- Potency [3]: inactive
- Potency [4]: 1.72 µM (active)
- Potency [5]: 0.125 µM (active)

SMILES: Sc1nc2ccccc2s1
- Potency [1]: 7.96 µM (active)
- Potency [4]: inactive
- Potency [5]: inactive

SMILES: CCCCOC(=O)CC
- Potency [2]: inactive
- Potency [3]: inactive
- Potency [4]: inactive
- Potency [5]: inactive

SMILES: CCCCCCCCCCC[C@@H](C[C@@H]1OC(=O)[C@H]1CCCCCC)OC(=O)[C@H](CC(C)C)NC=O
- Potency [2]: 2.75 µM (active)
- Potency [3]: 24.5 µM (active)
- Potency [4]: inactive

SMILES: CCCC(=O)OC(C)(C)Cc1ccccc1
- Potency [4]: inactive

SMILES: CC[N+](CC)(CC)CCOC(=O)C(C1CCCC1)C1CCCC1
- Potency [2]: inactive

SMILES: CC[N+](CC)(CC)CCOc1ccc(/C=C/c2ccccc2)cc1
- Potency [2]: inactive
- Potency [3]: inactive
- Potency [4]: 8.49 µM (active)
- Potency [5]: inactive

SMILES: Cc1cc(=O)oc2cc(O)cc(O)c12
- Potency [3]: 25.3 µM (active)
- Potency [4]: inactive
- Potency [5]: 20.1 µM (active)

SMILES: CCc1oc2ccccc2c1C(=O)c1cc(I)c(O)c(I)c1
- Potency [2]: 1.38 µM (active)
- Potency [3]: inactive
- Potency [4]: inactive
- Potency [5]: inactive
